Results taken from PubChem BioAssay AID488975 (Johns Hopkins Ion Channel Center, 2010).
The whole screen tested about 310,000 compounds, of which about 2,600 (0.84%) were called active. This is one part of a sample in which actives are shown more often than they occur.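 How the source made its calls: active means B-score over 3 SD under the library average, and starting fluorescence ratio not unusually high; inactive means the rest.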

The molecules below were run against High affinity choline transporter 1 (Homo sapiens) (UniProt Q9GZV3) (assay: inhibits the human high affinity choline transporter (AID 488975;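 on B-score: choline stimulus applied at its EC90 after an EC20 pre-addition; B-score computed on integrated fluorescence ratio after choline addition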)). Settings: CHT-expressing cells, membrane potential dye, choline response, at 10 µM; hits give low values.
Sequence of High affinity choline transporter 1 (Homo sapiens) (Q9GZV3 whole entry, looked up): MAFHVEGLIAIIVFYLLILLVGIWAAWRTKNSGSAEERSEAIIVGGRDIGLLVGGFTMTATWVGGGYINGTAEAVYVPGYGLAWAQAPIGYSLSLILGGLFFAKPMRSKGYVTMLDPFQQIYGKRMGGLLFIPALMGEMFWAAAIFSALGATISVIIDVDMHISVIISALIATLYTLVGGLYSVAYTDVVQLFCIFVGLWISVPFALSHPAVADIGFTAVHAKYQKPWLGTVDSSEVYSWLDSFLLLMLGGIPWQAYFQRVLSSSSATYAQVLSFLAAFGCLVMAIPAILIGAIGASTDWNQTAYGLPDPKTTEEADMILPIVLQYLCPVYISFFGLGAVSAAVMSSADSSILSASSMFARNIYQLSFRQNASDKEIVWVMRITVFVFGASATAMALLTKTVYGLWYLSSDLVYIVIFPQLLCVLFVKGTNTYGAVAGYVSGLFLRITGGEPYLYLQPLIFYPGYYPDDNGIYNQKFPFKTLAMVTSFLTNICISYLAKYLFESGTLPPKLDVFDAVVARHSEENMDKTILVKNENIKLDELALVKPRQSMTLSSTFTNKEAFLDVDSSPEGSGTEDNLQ
With CC1C(=O)N2CCCc3cc(S(=O)(=O)NCc4ccc(F)cc4)cc1c32 (stereo not given) the B-score was “inactive”.
In the case of O=C(COc1ccc(Cl)cc1)N1CCN(c2cccc(C(F)(F)F)c2)CC1, the B-score is reported as “inactive”.
For O=C(NNC(=O)c1cc(-c2ccccc2Cl)nc2ccccc12)c1csc(N2CCOCC2)n1, the B-score was “inactive”.
With COc1ccccc1C(=O)NNC(=O)CCN1C(=O)/C(=C\c2ccccc2)SC1=S the B-score was “inactive”.
For COc1ccccc1C(=O)Nc1ccccc1C(=O)Nc1ccccc1, the B-score was “inactive”.
CCOC(=O)C1CCN(c2ncnc3c2oc2ccc(Br)cc23)CC1 was tested, and the B-score was “inactive”.
With O=C(NCCN1CCOCC1)c1ccc(/C=C2\Sc3ccccc3N(Cc3ccc(F)cc3)C2=O)cc1 the B-score was “inactive”.
In the case of COc1ccc(/C=C2/SC(=O)N(CCCCCC(=O)Nc3ccccc3C(=O)O)C2=S)cc1, the B-score is reported as -9.31 (active).
With N#CC1(NC(=O)COC(=O)CSc2ccc(F)cc2)CCCCC1 the B-score was “inactive”.
In the case of O=C(CCNC(=O)c1ccc(Br)cc1)NCCCc1ccccc1, the B-score is reported as “inactive”.
For O=C(C1CCN(S(=O)(=O)c2ccc(Br)s2)CC1)N1CCN(c2ccccc2)CC1, the B-score was -8.2 (active).
Cc1ccc(C(=O)CN2C(=O)NC3(CCc4ccccc43)C2=O)c(C)c1 (stereo not given) was tested, and the B-score was “inactive”.
For Cc1ccc(CNC(=O)C(=O)c2cn(CC(=O)N3CCCC3)c3ccccc23)cc1, the B-score was “inactive”.
In the case of Cc1cccc(C(=O)NCCCN2CCCC2=O)c1, the B-score is reported as “inactive”.
With NC(=O)c1ccc(CN2CCC(Cc3ccccc3)CC2)cc1 the B-score was “inactive”.
With Cc1ccnc(NC(=O)c2ccco2)n1 the B-score was “inactive”.
In the case of COc1cc(C(=O)N2CCN(C/C=C/c3ccccc3)CC2)cc(OC)c1C, the B-score is reported as “inactive”.
For FC(F)(F)c1cccc(NC(=S)Nc2cccc(Cl)c2)c1, the B-score was -9.9 (active).
For COc1cccc(-c2nn(-c3ccccc3)cc2/C=C(\C#N)C(=O)NCCCn2ccnc2)c1, the B-score was -6.63 (active).
In the case of COc1ccc(C(=O)N[C@H](C(=O)NCc2ccccc2)C(C)C)cc1, the B-score is reported as “inactive”.
For COC(=O)CN1C(C)=Nc2ccc(Br)cc2C1c1ccccc1 (stereo not given), the B-score was -5.31 (active).
For CCCCCC(=O)N1CCN(S(=O)(=O)c2ccc3c(c2)OCCCO3)CC1, the B-score was “inactive”.
O=C(O/N=C(/c1ccccc1)c1ccncc1)c1ccccc1[N+](=O)[O-] was tested, and the B-score was -5.03 (active).
With CCOC(=O)N1CCN(CC(=O)c2c(C)[nH]c3ccccc23)CC1 the B-score was “inactive”.
With Cc1sc2nc(CSCC(=O)NC3CCCCC3)[nH]c(=O)c2c1C the B-score was “inactive”.
In the case of CC1CC(C)CN(S(=O)(=O)c2ccc(C(=O)NN3CCOCC3)cc2)C1 (stereo not given), the B-score is reported as “inactive”.
For O=C(O)c1ccc(/C=N/NC(=O)c2ccc(Br)cc2)cc1, the B-score was “inactive”.
Oc1ccccc1N1CCN(c2ncnc3sc(-c4ccccc4)cc23)CC1 was tested, and the B-score was “inactive”.
In the case of Nc1nc(NCC(=O)O)nc(N2CCCCCC2)c1[N+](=O)[O-], the B-score is reported as “inactive”.
COc1cccc(N2CC(NS(=O)(=O)c3ccc(Cl)cc3)CC2=O)c1 (stereo not given) was tested, and the B-score was “inactive”.
In the case of CCOC(=O)C1(CCOC)CCN(Cc2cc3ccccc3s2)CC1, the B-score is reported as “inactive”.
With CCCn1c2ccccc2c2cnn(CC(=O)NCCCN3CCCCC3CC)c(=O)c21 (stereo not given) the B-score was -7.41 (active).
For Cc1ccccc1-n1nnc2c(=O)oc3ccccc3c21, the B-score was -6.25 (active).
COc1ccc(S(=O)(=O)N2CCCCC2)cc1NC(=O)c1cc([N+](=O)[O-])ccc1N1CCOCC1 was tested, and the B-score was “inactive”.
With COc1ccc(C(=O)O)cc1S(=O)(=O)NCc1cccnc1 the B-score was “inactive”.
Cc1ccc(C(=O)C(C)OC(=O)Cc2n[nH]c(=O)c3ccccc23)cc1C (stereo not given) was tested, and the B-score was “inactive”.
For COCCNc1nc(-n2nc(C)cc2C)nc2sc3c(c12)CCCC3, the B-score was -4.98 (active).
For Cc1onc(-c2ccccc2Cl)c1C(=O)OCc1nnc(-c2ccccc2)o1, the B-score was “inactive”.
In the case of Cc1cc(NC(=O)Cn2nc(C(F)(F)F)c3c2CCCC3)no1, the B-score is reported as “inactive”.
For O=C(CN1CCOCC1)Nc1cccc([N+](=O)[O-])c1, the B-score was “inactive”.
O=C(Nc1ncccc1O)c1ccc(S(=O)(=O)N2CCCC2)cc1 was tested, and the B-score was “inactive”.
For Cc1c(NC(=O)C(C)OC(=O)c2c3c(nc4ccccc24)CCC(C)C3)c(=O)n(-c2ccccc2)n1C (stereo not given), the B-score was “inactive”.
CC(C)(C)NC(=O)NC(=O)CN1CCC(Cc2ccccc2)CC1 was tested, and the B-score was -7.19 (active).
CCC(C)c1ccc(NC(=S)NCc2ccccn2)cc1 (stereo not given) was tested, and the B-score was -9.17 (active).
For Oc1c(Cl)cc(Cl)c(Cl)c1Cc1c(O)c(Cl)cc(Cl)c1Cl, the B-score was -6.87 (active).
For NC(=O)c1ccsc1NC(=O)COC(=O)Cc1n[nH]c(=O)c2ccccc12, the B-score was “inactive”.
In the case of O=C(CCCN1C(=O)/C(=C\c2ccccc2)SC1=S)Nc1ccccc1O, the B-score is reported as “inactive”.
For COc1ccc(CNC(=O)c2ccc3oc(C(C)C)nc3c2)cc1, the B-score was “inactive”.
In the case of Cc1cc(OC(C)C(=O)Nc2ccc(S(=O)(=O)Nc3onc(C)c3C)cc2)cc(C)c1Cl (stereo not given), the B-score is reported as -4.96 (active).
O=C(Nc1cccc(C(F)(F)F)c1)c1ccc(N2CCNCC2)c([N+](=O)[O-])c1 was tested, and the B-score was “inactive”.
In the case of CCc1ccc(NC(=O)CN2C(=O)COc3ccc(S(=O)(=O)N4CCCC4)cc32)cc1, the B-score is reported as “inactive”.
With Cc1cccc(NC(=O)c2cccc(S(=O)(=O)N3CCCC3)c2)n1 the B-score was “inactive”.
For CS(=O)(=O)N1CCC(C(=O)N2CCN(c3ccccc3)CC2)CC1, the B-score was “inactive”.
With O=C(CNC(=O)c1ccccc1Br)NCCSc1ccc(Br)cc1 the B-score was “inactive”.
In the case of COc1cc(NC(=O)CSC(=S)N2CCCC2)c(OC)cc1Cl, the B-score is reported as “inactive”.
In the case of Cc1cc(S(=O)(=O)Nc2ccc(C(=O)NCC(c3ccco3)N3CCCC3)cc2)ccc1F (stereo not given), the B-score is reported as “inactive”.
With CCCCn1c(N)c(N(CC(C)C)C(=O)c2ccc(Br)o2)c(=O)[nH]c1=O the B-score was “inactive”.
In the case of Cc1ccc2nc(SCC(=O)Nc3cccc4ccccc34)nc(=O)n2c1, the B-score is reported as “inactive”.
For Cc1ccc(Cl)c(OCC(=O)N(C)CC(=O)Nc2ccc(N3CCOCC3)cc2)c1, the B-score was “inactive”.
For CNC(=O)c1ccc2nc(NC(C)=O)sc2c1, the B-score was “inactive”.
For CCCN(CC(=O)Nc1ccccc1OC)C(=O)CCC(=O)c1ccc(F)cc1, the B-score was “inactive”.
For COc1ccc(OCCC(=O)c2ccc(OC)cc2)cc1, the B-score was “inactive”.
In the case of CCOC(=O)N1CCN(C(=O)c2ccc(CN(c3ccc(C)c(C)c3)S(C)(=O)=O)cc2)CC1, the B-score is reported as -6.25 (active).
O=C(Nn1c(SCc2ccc([N+](=O)[O-])cc2)nc2ccccc2c1=O)c1ccc(F)cc1 was tested, and the B-score was “inactive”.
With COc1ccc(NC(=O)CN(C)C(=O)c2cc(-c3ccc(C)o3)nc3ccccc23)cc1 the B-score was “inactive”.
In the case of COc1ccc(C(C#N)(CC(=O)O)c2cnccn2)cc1OC (stereo not given), the B-score is reported as “inactive”.
In the case of O=C(Cc1ccc(Br)cc1)NCCc1ccccc1, the B-score is reported as “inactive”.
C/C(=N\OCC(=O)O)c1ccc(Cl)cc1 was tested, and the B-score was “inactive”.
In the case of O=S(=O)(c1ccccc1)N1CCC(c2ccccc2)CC1, the B-score is reported as “inactive”.
In the case of COc1ccc2c(c1)[C@H]1[C@H](CO2)[C@H](c2ccccc2)[C@]2(C)C(=O)Nc3cc(F)c(F)cc3C(=O)N12, the B-score is reported as “inactive”.
In the case of COc1cc(/C=N/NC(=O)c2cc(-c3ccccc3C)nc3ccccc23)cc(OC)c1O, the B-score is reported as “inactive”.
In the case of Cc1ccc(S(=O)(=O)N2CCCCC2)cc1C(=O)N(C)CC(=O)Nc1cccc(F)c1, the B-score is reported as “inactive”.
In the case of Cc1ccccc1-n1c(C)cc(/C=C2\NC(=O)NC2=O)c1C, the B-score is reported as -8.08 (active).
With COc1cc(C(=O)NCC(=O)N2CC=C(c3ccccc3)CC2)cc(OC)c1OC the B-score was “inactive”.
For O=C(NC1CCCCC1)c1ccc(-c2ccc(Cl)cc2)o1, the B-score was “inactive”.
CC(NC(=O)c1ccc(N2CCNCC2)c([N+](=O)[O-])c1)C12CC3CC(CC(C3)C1)C2 (stereo not given) was tested, and the B-score was -5.65 (active).
COC(=O)c1cc2occc2n1Cc1nc(-c2ccccc2C)oc1C was tested, and the B-score was “inactive”.
In the case of C=CCNC(=O)C1CC2c3ccccc3C1c1ccccc12 (stereo not given), the B-score is reported as “inactive”.
CCCn1c(=S)[nH]c2ccc(C(F)(F)F)cc21 was tested, and the B-score was “inactive”.
With CCN(CC)c1ccc(S(=O)(=O)N2CCCCC2)cc1NC(=O)C1=COCCO1 the B-score was “inactive”.
In the case of CN(c1cccc(NC(=O)c2ccc(CN3CCc4ccccc4C3)cc2)c1)S(C)(=O)=O, the B-score is reported as “inactive”.
For COCCn1c(CN(Cc2ccccc2)Cc2ccccc2)nc2c1c(=O)n(C)c(=O)n2C, the B-score was “inactive”.
CCCCN(C1CCS(=O)(=O)C1)S(=O)(=O)c1ccc(C(C)C)cc1 (stereo not given) was tested, and the B-score was “inactive”.
In the case of O=C(Cn1nc(C(F)(F)F)c2c1CCC2)NCc1ccc(F)cc1, the B-score is reported as -6.14 (active).
For COc1ccc(NC(=O)CN2C(=O)CSc3ccc(S(=O)(=O)N4CCC(C)CC4)cc32)cc1, the B-score was “inactive”.
COc1ccc(N(C)S(=O)(=O)c2ccc3c(c2)CC(C)N3C(=O)C2CC2)c(OC)c1 (stereo not given) was tested, and the B-score was “inactive”.
In the case of O=C(NCCCc1ccccc1)C(=O)NCC1OCCN1S(=O)(=O)c1ccccc1 (stereo not given), the B-score is reported as “inactive”.
With COc1ccc(C(=O)NCC2CCCN2S(=O)(=O)c2cccs2)cc1OC (stereo not given) the B-score was “inactive”.
For CCn1c(SCCC(C)C)nnc1-c1c[nH]c2ccccc12, the B-score was -5.53 (active).
CCC(C(=O)N1CCOCC1)n1c(C(=O)OC)cc2occc21 (stereo not given) was tested, and the B-score was -6.51 (active).
For O=C(Nc1ccc2c(c1)CCC2)c1cccc(S(=O)(=O)N2CCN(c3ccc(F)cc3)CC2)c1, the B-score was “inactive”.
CCN(C(=O)CSc1nnnn1-c1ccccc1OC)C1CCS(=O)(=O)C1 (stereo not given) was tested, and the B-score was “inactive”.
In the case of O=C(NCCCc1ccccc1)C(=O)c1c[nH]c2ccccc12, the B-score is reported as “inactive”.
For CCc1ccc(OC(C)C(=O)Nc2ccc(S(=O)(=O)Nc3cc(C)on3)cc2)cc1 (stereo not given), the B-score was “inactive”.
In the case of CC(Oc1ccc2ccccc2c1)C(=O)NNC(=S)NC(=O)c1ccco1 (stereo not given), the B-score is reported as -5.21 (active).
COc1ccc(CCNC(=O)C(=O)NCC2CCCN2S(=O)(=O)c2cccs2)cc1OC (stereo not given) was tested, and the B-score was “inactive”.
CC(NC(=O)c1ccccc1F)c1cccc2ccccc12 (stereo not given) was tested, and the B-score was “inactive”.
In the case of Cc1ccc(NNC(=O)c2cccs2)cc1Cl, the B-score is reported as -4.98 (active).
In the case of Cc1ccc(C)c(C(=O)N2CCC(n3nccc3NC(=O)C3CC3)CC2)c1, the B-score is reported as “inactive”.
For CC(=O)N1CCN(S(=O)(=O)c2cccc(C(=O)NC3CCC(C)CC3)c2)CC1 (stereo not given), the B-score was -4.99 (active).
